Experimental data from PubChem BioAssay (Tox21).
Results filed as inconclusive are left out. Entries that show only a call come without a potency. Active and inactive are the calls of the source. Unless noted, the call rests on the fitted dose curve.

Experiment: Nuclear factor erythroid 2-related factor 2/antioxidant responsive element (Nrf2/ARE) small molecule agonists: qHTS cell viability counter screen in human keratinocytes (AID 1919968; active means well fitted cell-killing curve with a large enough effect in the repeat runs; further: nearly all actives have a fitted effect of over 55% in size)
Conditions: KeratinoSens HaCaT ARE cells viability, CellTiter-Fluor, 24 h; series mostly up to 92.4 µM
In short: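 Fluorescence read-out from CellTiter-Fluor after 1 h at 37 C. Wells held HaCaT-derived ARE-luciferase reporter cells (1,500/well) treated 23 h with DMSO-dissolved compounds. Run in the same wells as the luciferase agonist read.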
Potency means the concentration at half of the fitted maximal effect.

SMILES | Potency
Nc1ccccc1Nc1ccccc1 | 48.7 µM (active)
CC[C@H](C)C(=O)O[C@H]1C[C@H](O)C=C2C=C[C@H](C)[C@H](CC[C@@H](O)C[C@@H](O)CC(=O)O)[C@H]21 | inactive
CC(=O)c1ccc2c(c1)Cc1ccccc1-2 | inactive
Cn1c(=O)c2c(ncn2CC2OCCO2)n(C)c1=O | inactive
C=CCc1cc(S(=O)(=O)c2ccc(O)c(CC=C)c2)ccc1O | 61.1 µM (active)
CCCCOc1ccc(CC(=O)NO)cc1 | inactive
CC(C)=CC=O | inactive
O=C(O)c1cccnc1Nc1cccc(C(F)(F)F)c1 | inactive
O=C1CCc2cc(OCCCCc3nnnn3C3CCCCC3)ccc2N1 | inactive
CCC(C)(C)OC | inactive
CC(=O)CCC1=C(C)CCCC1(C)C | inactive
CCN1CCN(C(=O)N[C@@H](C(=O)N[C@@H]2C(=O)N3[C@@H]2SC(C)(C)[C@H]3C(=O)O)c2ccccc2)C(=O)C1=O | inactive
CCCCCC(C)O (stereo not given) | inactive
CC(C)(C)C(O)/C=C/c1ccc2c(c1)OCO2 (stereo not given) | inactive
CC1(C)O[C@@H]2C[C@H]3[C@@H]4C[C@H](F)C5=CC(=O)C=C[C@]5(C)[C@H]4[C@@H](O)C[C@]3(C)[C@]2(C(=O)CO)O1 | inactive
C=C(C)C(=O)OCc1ccccc1 | inactive
O=C(Cl)c1cccc([N+](=O)[O-])c1 | inactive
CN1CC(=O)N2[C@H](c3ccc4c(c3)OCO4)c3[nH]c4ccccc4c3C[C@@H]2C1=O | inactive
CCCc1nc(C)c2c(=O)[nH]c(-c3cc(S(=O)(=O)N4CCN(CC)CC4)ccc3OCC)nn12 | inactive
COc1ccnc(CS(=O)c2nc3ccc(OC(F)F)cc3[nH]2)c1OC (stereo not given) | inactive

SMILES | Potency
Cc1ccc(OC(=O)CC(C)C)cc1 | inactive
Nc1ccn([C@@H]2O[C@H](CO)[C@@H](O)[C@@H]2O)c(=O)n1 | inactive
CN1C(C(=O)Nc2ccccn2)=C(O)c2sccc2S1(=O)=O | inactive
O=C(O)CO | inactive
C=C(C)C(=O)OCCOCCOC(=O)C(=C)C | inactive
O=C(Nc1cccc(Cl)c1)OCC#CCCl | 17.2 µM (active)
CCNC(=O)NCc1cccc(Cl)c1 | inactive
O=C1CCCCCO1 | inactive
COc1nc(C)nc(Cl)c1NC1=NCCN1 | inactive
Cc1ccc(Cl)c(Nc2ccccc2C(=O)O)c1Cl | inactive
CCOC(=O)CC(=O)c1ccccc1 | inactive
CO/N=C(/C(=O)N[C@@H]1C(=O)N2C(C(=O)[O-])=C(C[n+]3ccn4ncccc43)CS[C@H]12)c1nsc(N)n1 | inactive
O=C1CCCCC1C1CCCCC1 (stereo not given) | inactive
N#Cc1ccccc1O | inactive
O=C1NCC2(CCN(CCc3ccccc3)CC2)O1 | inactive
CN(C)C(=O)Nc1ccccc1 | inactive
CC(C)CO | inactive
CC[C@H]1OC(=O)[C@H](C)[C@@H](O[C@H]2C[C@@](C)(OC)[C@@H](O)[C@H](C)O2)[C@H](C)[C@@H](O[C@@H]2O[C@H](C)C[C@H](N(C)C)[C@H]2O)[C@](C)(O)C[C@@H](C)/C(=N\OCOCCOC)[C@H](C)[C@@H](O)[C@]1(C)O | inactive
Nc1ccc(Oc2ccc(N)c(N)c2)cc1 | inactive
CC(C)COC(=O)CCCCC(=O)OCC(C)C | inactive

Experiment: Nuclear factor erythroid 2-related factor 2/antioxidant responsive element (Nrf2/ARE) small molecule agonists: luciferase reporter gene qHTS assay in human keratinocytes (AID 1919969); further: nearly all actives have a fitted effect of over 35% in size
Conditions: KeratinoSens HaCaT ARE-luciferase, luminescence, 24 h; series mostly up to 92.4 µM

SMILES | Potency
Nc1ccccc1Nc1ccccc1 | 21.8 µM (active)
CC[C@H](C)C(=O)O[C@H]1C[C@H](O)C=C2C=C[C@H](C)[C@H](CC[C@@H](O)C[C@@H](O)CC(=O)O)[C@H]21 | inactive
CC(=O)c1ccc2c(c1)Cc1ccccc1-2 | inactive
Cn1c(=O)c2c(ncn2CC2OCCO2)n(C)c1=O | inactive
C=CCc1cc(S(=O)(=O)c2ccc(O)c(CC=C)c2)ccc1O | inactive
CCCCOc1ccc(CC(=O)NO)cc1 | inactive
CC(C)=CC=O | inactive
O=C(O)c1cccnc1Nc1cccc(C(F)(F)F)c1 | 23.7 µM (active)
O=C1CCc2cc(OCCCCc3nnnn3C3CCCCC3)ccc2N1 | inactive
CCC(C)(C)OC | inactive
CC(=O)CCC1=C(C)CCCC1(C)C | inactive
CCN1CCN(C(=O)N[C@@H](C(=O)N[C@@H]2C(=O)N3[C@@H]2SC(C)(C)[C@H]3C(=O)O)c2ccccc2)C(=O)C1=O | inactive
CCCCCC(C)O (stereo not given) | inactive
CC(C)(C)C(O)/C=C/c1ccc2c(c1)OCO2 (stereo not given) | inactive
CC1(C)O[C@@H]2C[C@H]3[C@@H]4C[C@H](F)C5=CC(=O)C=C[C@]5(C)[C@H]4[C@@H](O)C[C@]3(C)[C@]2(C(=O)CO)O1 | inactive
C=C(C)C(=O)OCc1ccccc1 | inactive
O=C(Cl)c1cccc([N+](=O)[O-])c1 | inactive
CN1CC(=O)N2[C@H](c3ccc4c(c3)OCO4)c3[nH]c4ccccc4c3C[C@@H]2C1=O | inactive
CCCc1nc(C)c2c(=O)[nH]c(-c3cc(S(=O)(=O)N4CCN(CC)CC4)ccc3OCC)nn12 | inactive
COc1ccnc(CS(=O)c2nc3ccc(OC(F)F)cc3[nH]2)c1OC (stereo not given) | inactive

SMILES | Potency
Cc1ccc(OC(=O)CC(C)C)cc1 | inactive
Nc1ccn([C@@H]2O[C@H](CO)[C@@H](O)[C@@H]2O)c(=O)n1 | inactive
CN1C(C(=O)Nc2ccccn2)=C(O)c2sccc2S1(=O)=O | inactive
O=C(O)CO | inactive
C=C(C)C(=O)OCCOCCOC(=O)C(=C)C | inactive
O=C(Nc1cccc(Cl)c1)OCC#CCCl | 12.2 µM (active)
CCNC(=O)NCc1cccc(Cl)c1 | inactive
O=C1CCCCCO1 | inactive
COc1nc(C)nc(Cl)c1NC1=NCCN1 | inactive
Cc1ccc(Cl)c(Nc2ccccc2C(=O)O)c1Cl | inactive
CCOC(=O)CC(=O)c1ccccc1 | inactive
CO/N=C(/C(=O)N[C@@H]1C(=O)N2C(C(=O)[O-])=C(C[n+]3ccn4ncccc43)CS[C@H]12)c1nsc(N)n1 | inactive
O=C1CCCCC1C1CCCCC1 (stereo not given) | inactive
N#Cc1ccccc1O | inactive
O=C1NCC2(CCN(CCc3ccccc3)CC2)O1 | inactive
CN(C)C(=O)Nc1ccccc1 | inactive
CC(C)CO | inactive
CC[C@H]1OC(=O)[C@H](C)[C@@H](O[C@H]2C[C@@](C)(OC)[C@@H](O)[C@H](C)O2)[C@H](C)[C@@H](O[C@@H]2O[C@H](C)C[C@H](N(C)C)[C@H]2O)[C@](C)(O)C[C@@H](C)/C(=N\OCOCCOC)[C@H](C)[C@@H](O)[C@]1(C)O | inactive
Nc1ccc(Oc2ccc(N)c(N)c2)cc1 | 6.11 µM (active)
CC(C)COC(=O)CCCCC(=O)OCC(C)C | inactive
